Bioassay records from PubChem.
D2 PAM-1: positive allosteric modulators of human D2 dopamine receptor. HEK293 T-REx D2, calcium flux, EC20 dopamine potentiation. P14416. AID 485347. potentiation, % at 10 µM. 0.34% of 340,000 active;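 active = potentiation over 3 SD above the plate norm, cut at about 30% in these data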; note: 0% is about no effect
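Primary screen. Calcium kinetics in induced HEK293 T-REx D2 cells: compound pre-addition 180 s, EC20 dopamine, 180 s more.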
D2 ag-1: agonists of human D2 dopamine receptor. HEK293 T-REx D2 cells, calcium flux agonist mode. activation, % at 2 µM. 0.53% of 340,000 active. AID 485358;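 active = activation over 3 SD above normal in the single-dose calcium agonist read, cut at about 30% in these data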; note: 0% is about no effect
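Tetracycline-induced HEK293 Trex cells with D2 receptor force-coupled to calcium signaling, plated overnight at 30 C and loaded with no-wash calcium dye. Calcium flux read kinetically for 180 s after compound addition; responses flag agonists.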
D2 PAM-2: human D2 receptor positive allosteric modulation; P14416; DiscoveRx D2 beta-arrestin cells, luminescence, 90 min; 100% = 57 uM dopamine signal; potentiation, % (test concentration not listed); 0.23% of 360,000 active; AID 624464; in the data active = potentiation above about 50%; inconclusive = mostly about 30% to 49%
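PathHunter beta-arrestin assay in DiscoveRx D2 cells. Compounds were added with an EC20 of dopamine (50 nM final) for 90 min at 37 deg C. Luminescence was read 1 h after detection reagent, with 57 uM dopamine as the EC100 control.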
D2 antagonist: antagonists of human D2 dopamine receptor | 2% of 340,000 active | P14416 | HEK293 TREx D2 cells, calcium flux, dopamine EC80 | inhibition, % at 10 µM | AID 485344; in the data active = inhibition above about 30%; inactive = below that, where a call was filed; note: 0% is about no effect
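Compounds are added to dye-loaded, induced HEK293 T-REx cells coupled to calcium release via D2; after a 3 min kinetic read an EC80 dopamine stimulus is given and fluorescence is recorded for 3 more min.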
D2 ag-2: human D2 receptor agonism in beta-arrestin assay. 0.084% of 360,000 active. P14416. DiscoveRx PathHunter D2 beta-arrestin, luminescence, 90 min; 100% = 57 uM dopamine signal. activation, % (concentration not given with the values); in the data active = activation above about 40%; inconclusive = between about 15% and that limit
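DiscoveRx PathHunter D2 beta-arrestin cells (2,100/well) attached overnight, then compound-stimulated 90 min at 37 C in HBSS/10 mM HEPES/0.1% Tween-20 buffer; beta-galactosidase complementation read by luminescence after 1 h at ambient temperature. Dopamine 57 uM final (EC100) as control.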
D3 arrestin ag: D3 receptor agonism confirmed, beta-arrestin readout; shares compounds with D2 ag-1; DiscoveRx D3 beta-arrestin cells, luminescence, 90 min; Potency, µM (doses to about 76.9 µM), inactives show at the highest dose activation, usual class: activators; 4% of 2,300 active; AID 720506;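 note: potency is the fitted concentration of half-maximal effect; 100% = dopamine control response; nearly all actives have a fitted effect of over 70% in size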
Target sequence (P35462 whole entry, looked up): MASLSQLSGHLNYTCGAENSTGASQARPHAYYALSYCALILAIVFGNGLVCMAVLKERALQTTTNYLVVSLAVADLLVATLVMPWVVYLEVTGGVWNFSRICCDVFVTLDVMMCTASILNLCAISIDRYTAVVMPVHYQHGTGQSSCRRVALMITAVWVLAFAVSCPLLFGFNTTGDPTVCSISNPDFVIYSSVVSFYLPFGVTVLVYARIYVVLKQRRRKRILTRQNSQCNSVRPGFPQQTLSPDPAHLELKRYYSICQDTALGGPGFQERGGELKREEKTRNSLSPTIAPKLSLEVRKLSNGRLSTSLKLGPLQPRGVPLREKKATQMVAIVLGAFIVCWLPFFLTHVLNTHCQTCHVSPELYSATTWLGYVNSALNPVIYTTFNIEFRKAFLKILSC
D2 ag-3: D2 receptor agonism, beta-arrestin counterscreen; DiscoveRx PathHunter D2 beta-arrestin, luminescence, 90 min; response scale: percent relative to full dopamine signal; AID 720507; Potency, µM (doses to about 76.9 µM), without a hit: top-dose activation, actives largely listed as activators; shares compounds with D2 ag-1; 5.9% of 2,300 active; note: potency is the fitted concentration of half-maximal effect; % of control where 0% means no effect; nearly all actives have a fitted effect of over 70% in size
Active calls of the source: *; ? = inconclusive; . = no result shown. An excerpt weighted towards active compounds, which were near 2.4% of everything screened. Unless noted, calls come from the whole dose curve; as a rule, active = well fitted activation curve with a large enough effect; inconclusive = small, poorly fitted or top-dose-only effect; inactive = flat fitted curve, though single readings scatter.

SMILES	D2 PAM-1	D2 ag-1	D2 PAM-2	D2 antagonist	D2 ag-2	D3 arrestin ag	D2 ag-3
CCN1CCN(C/C(C)=C/c2ccccc2)CC1	-19	1	2	23	1	.	.
CCC(C)S(=O)(=O)c1oc(-c2cccs2)nc1S(=O)(=O)c1ccccc1 (configuration not stated)	13	10	.	.	.	.	.
CCCCN(C(=O)CCC(=O)Nc1cc(C)on1)C(C(=O)NC(C)(C)C)c1ccccc1Cl (configuration not stated)	.	1	-4	3	0	.	.
COc1cccc(CN2CCN(c3ncccn3)CC2)c1	-29	93*	26	95*	55*	?	0.63µM*
Cc1ccc(OCCCCn2cnc3ccccc32)c(C)c1	2	0	-14	12	1	.	.
COCc1cc(C)nc(SCc2ccc(F)cc2)c1C#N	9	0	-1	42*	-4	-10%	-2%
Cc1ccc(-c2nc3cc(C(C)C)ccc3o2)cc1NC(=O)c1cc([N+](=O)[O-])ccc1N1CCOCC1	-2	-1	.	.	.	.	.
CCC(C)C(=O)N1CCc2cc(-c3csc(N)n3)ccc21 (configuration not stated)	-2	15	-1	-1	11	4%	6%
CCC(CC)c1nnc(NC(=O)c2cc(-c3ccccc3)nc3ccccc23)s1	.	.	-14	.	-1	-12%	-2%
COc1ccc(-c2cccc(NS(=O)(=O)c3ccc(C)s3)c2)nn1	2	-2	.	.	.	.	.
CCN(CC)S(=O)(=O)c1ccc(C)c(NC(=O)CNCc2ccccc2OC)c1	-32	82*	1	96*	?	?	?
Cc1ccccc1CN1CCN(C(C)C(=O)NNC(=O)c2ccc(F)cc2)CC1 (configuration not stated)	-15	58*	-3	25	1	-9%	10%
Cc1ccc(/C=N/NC(=O)c2nnn(-c3nonc3N)c2-c2cccs2)cc1	18	25	-1	32*	-2	4%	29%
CC(C)(C)c1ccc(C(=O)Nc2onc3c2CCCC3)cc1	-14	0	.	.	.	.	.
N#CCC(=O)Nc1ccc(C(=O)OCC(=O)C23CC4CC(CC(C4)C2)C3)cc1	12	1	-2	0	-4	.	.
Cc1cc(C2=NNC(=NCCc3ccccc3)SC2)c(C)n1CC1CCCO1 (configuration not stated)	-20	22	-17	22	4	-11%	-1%
COc1cccc(-n2c(CN3CCN(c4ccccn4)CC3)nc3ccc([N+](=O)[O-])cc3c2=O)c1	-17	28	-10	7	-1	-3%	3%
COc1cccc(OC)c1OCCN1CCCC1	-11	-1	-6	-13	-2	.	.
CCc1ccc(NC(=O)C(=O)NCCN2CCN(C(=O)c3ccc(OC)cc3)CC2)cc1	.	.	-17	.	-3	.	.
COC(=O)C(Cc1ccccc1)NS(=O)(=O)c1ccccc1Br (configuration not stated)	-5	2	-3	-27	0	.	.
CCN(Cc1ccncc1)C(=O)c1ccccc1NS(=O)(=O)c1ccc(Br)cc1	-4	.	-12	.	-4	0%	1%
CN(C)c1ccc(CNC(=O)Cc2ccc(NC(=O)N3CCCCc4ccccc43)cc2)cc1	2	0	.	.	.	.	.
COc1ccc(C(=O)O)cc1NC(=S)NC(=O)CSc1ccc(Cl)cc1	5	-1	0	6	0	-15%	-4%
COc1cc(OC)c(OC)cc1CCC(C)NCCC(c1ccccc1)c1ccccc1 (configuration not stated)	-18	50*	-39	49*	14	3%	?
O=C(NCc1ccncc1)c1ccc(NS(=O)(=O)c2ccc(F)cc2)cc1	.	.	-8	.	1	-3%	-5%
SMILES	D2 PAM-1	D2 ag-1	D2 PAM-2	D2 antagonist	D2 ag-2	D3 arrestin ag	D2 ag-3
Cc1nc2sc(C(c3ccco3)N3CCN(c4ccccc4)CC3)c(O)n2n1 (configuration not stated)	14	-1	-4	-6	-2	.	.
Cc1nnc(N/N=C/c2cccc(C(F)(F)F)c2)n1N	-8	19	-3	-17	0	.	.
O=C(NCCCN1CCN(CCCNC(=O)c2cccc(Cl)c2)CC1)c1cccc(Cl)c1	-11	-1	-24	2	-2	.	.
O=C(NCCCN1CCCC1=O)c1ccc(NS(=O)(=O)c2ccc(F)cc2)cc1	4	2	-4	-4	4	-9%	-2%
Fc1ccccc1N1CCN(CC2CCCCC2)CC1	-18	15	-2	89*	1	19%	23%
Cc1ccc([N+](=O)[O-])c(OCCN2CCNCC2)c1	-17	68*	-4	71*	-1	?	4%
CCCS(=O)(=O)c1nc(S(=O)(=O)c2ccc(C)cc2)c(NCc2ccccc2Cl)s1	-1	0	.	.	.	.	.
Cc1cccc(NC(=O)C2CCCN(S(=O)(=O)c3c(C)noc3/C=C/N(C)C)C2)c1C (configuration not stated)	-5	0	.	.	.	.	.
OC(CSc1c(Cl)cccc1Cl)CN1CCN(c2ccccc2F)CC1 (configuration not stated)	-25	68*	-11	65*	?	?	?
O=[N+]([O-])c1nn(-c2ccc3c(c2)OCCO3)n(O)c1=Nc1ccccc1	9	-1	?	-4	?	.	.
CC(=O)c1cc2c(cc1N/C(=N/S(=O)(=O)c1ccc(F)cc1)c1ccccc1)OCO2	3	-1	.	.	.	.	.
CC(=O)Nc1ccc(/C=N/NC(=O)CCN2CCN(c3ccccc3)CC2)cc1	-20	79*	3	51*	9	?	27%
CC1(c2ccc(OC(F)F)cc2)NC(=O)N(CC(=O)Nc2cccnc2Cl)C1=O (configuration not stated)	11	12	3	1	-8	-6%	-1%
COc1ccc(Cl)cc1S(=O)(=O)NC1CC(C)(C)NC(C)(C)C1	-7	.	-1	.	-3	.	.
Cc1ccc(SCc2nc(-c3ccc(C(=O)Nc4cc(C)ccc4C)cc3)oc2C)cc1	11	-1	.	.	.	.	.
CCc1ccc(CNC(=O)CCSCc2ccccc2F)cc1	3	0	.	.	.	.	.
O=C(COc1ccc(Cl)cc1)Nc1ccc2nc(SCC(=O)N3CCCC3)sc2c1	-13	.	.	.	.	.	.
CCOC(=O)C1CCN(C(=O)Nc2ccc3oc(C)nc3c2)CC1	.	.	-3	.	-2	.	.
N#CC[C@H](Cc1ccccc1)N1CCN(Cc2ccccc2)CCC1=O	0	1	-4	11	0	.	.
